Results from PubChem BioAssay.
Activity calls are given as the source filed them. Unless noted, no rule for the calls is given here.

Key:
[1] = test system: Wnt5a (protein binding on small-molecule microarray); assay: small molecules binding Wnt5a protein – biophysical, small-molecule microarray, 635/667 nm fluorescence, primary screen (AID 1142); details: 635 nm fluorescence, higher = more signal;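 also: fluorescence read at 667 nm with signal to noise per printed feature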
[2] = ATP-based viability of Huh7 replicon cells – cell-based, CellTiter-Glo luminescence, basal, 48 h, cytotoxicity control for HCV replication inhibitor project, primary screen (AID 1143); details: higher = more signal, called active from +8 up or from −8 down;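 also: Huh7 hepatoma cells carrying a hepatitis C replication reporter with no stimulus; test concentration not given here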
[3] = Pseudomonas biofilm growth suppression – PAO1 strain, BacTiter-Glo luminescence, LB-PBS, primary screen (AID 1144); details: P. aeruginosa PAO1 biofilm, 12 h, higher = more signal
[4] = basal CRE-LacZ reporter activity in PC12 – cell-based, unstimulated, primary screen (AID 1145); details: no forskolin, luminescence, 4.5 h, higher = more signal, called active from +8 up or from −8 down
[5] = forskolin-driven CRE-LacZ activity in PC12 – cell-based, CRE-LacZ reporter, forskolin-stimulated, primary screen (AID 1146); details: luminescence, 4.5 h, higher = more signal, called active from +8 up or from −8 down;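 also: PC12 cells with 6xCRE LacZ reporter stimulated by forskolin 10 µM; beta-galactosidase reporter signal reflecting CREB driven transcription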
[6] = molecular target: Streptavidin (Streptomyces avidinii) (UniProt P22629); assay: compounds binding control protein streptavidin – biophysical, small-molecule microarray, 635/667 nm fluorescence, artefact control for SMM compound annotation, primary screen (AID 1147); details: higher = more signal;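 also: signal reflects streptavidin binding to arrayed compounds as a control protein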
[7] = probe aInhba binding on compound microarray – biochemical, small-molecule microarray, 635/667 nm fluorescence, primary screen (AID 1148); details: higher = more signal;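 also: score merges 667nm spot fluorescence with signal-to-noise for antibody binding to printed compounds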
Torsin-1A (Homo sapiens) [8] = molecular target: Torsin-1A (Homo sapiens) (UniProt O14656); assay: TOR1A wild-type binding on microarray – cell lysate, small-molecule microarray, lysate, 635/667 nm, primary screen (AID 1149); details: COS7 hTOR1A-WT lysate, 635 nm fluorescence, higher = more signal
Torsin-1A (Homo sapiens) [9] = molecular target: Torsin-1A (Homo sapiens) (UniProt O14656); assay: torsin A mutant lysate binding on microarrays – cell lysate, small-molecule microarray, COS7 lysate, 635/667 nm fluorescence, primary screen (AID 1150); details: COS7 hTOR1A mutant lysate, 635 nm fluorescence, higher = more signal;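 also: score pools 667 nm emission and signal to noise measuring lysate protein binding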
[10] = test system: Sonic hedgehog protein (Shh); assay: Sonic hedgehog microarray binding compounds – biochemical, small-molecule microarray, 635/667 nm fluorescence, primary screen (AID 1151); details: 635 nm fluorescence, higher = more signal;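 also: Shh protein binding to compounds spotted on small-molecule microarray slides; score combines spot fluorescence intensity with signal-to-noise across triplicate slides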
[11] = optical density shifts of acrAB sulA E. coli – strain DRC41, OD650, 48 h, E. coli filamentation inducer project, primary screen (AID 1152); details: higher = more signal, called active from +8 up or from −8 down;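 also: E. coli MC1000 strain DRC41 lacking acrAB efflux pump and sulA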
[12] = probe aLefty1 binding on compound microarray – biochemical, small-molecule microarray, 635/667 nm fluorescence, primary screen (AID 1153); details: higher = more signal;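 also: score merges spot fluorescence with signal-to-noise ratio from the scanned slide images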
[13] = plasmodial surface anion channel blockers, osmotic lysis – cell-based, P. falciparum Indochina, OD700, 1 h, primary screen (AID 1154); details: P. falciparum Indochina infected RBC osmotic lysis, higher = more signal, called active from +8 up or from −8 down
[14] = plasmodial surface anion channel blockers, osmotic lysis – cell-based, P. falciparum Indochina, OD700, 2 h, primary screen (AID 1155);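 also: lysis reports solute entry through the parasite surface anion channel PSAC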; details: P. falciparum Indochina infected erythrocytes, higher = more signal, called active from +8 up or from −8 down
[15] = changes in parasitized red cell lysis, either direction – P. falciparum Indochina, OD700, 3 h, PSAC antagonist project, primary screen (AID 1156); details: P. falciparum-infected erythrocytes, osmotic lysis, higher = more signal, called active from +8 up or from −8 down
[16] = plasmodial surface anion channel blockers, osmotic lysis – cell-based, P. falciparum Indochina, OD700, 18 h, primary screen (AID 1157); details: P. falciparum Indochina infected erythrocytes, osmotic lysis OD700, 18 h; higher = more signal, called active from +8 up or from −8 down
[17] = S6 kinase pathway phospho-S6 level changes – cell-based, A549, cytoblot, luminescence, serum-stimulated, primary screen (AID 1158); details: 5 h, higher = more signal;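 also: serum-stimulated A549 lung adenocarcinoma cells; signal is phosphorylated S6 detected by cytoblot immunostaining with HRP secondary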
[18] = molecular target: NADPH oxidase 2 (Homo sapiens) (UniProt P04839); assay: compounds shifting NOX2 Amplex Red fluorescence – cell-based, HEK293-NOX2, PMA-stimulated, NOX inhibitor project, primary screen (AID 1159); details: 45 min, higher = more signal, called active from +8 up or from −8 down; also: test concentration not given here
[19] = molecular target: NADPH oxidase 4 (Homo sapiens) (UniProt Q9NPH5); assay: compounds shifting NOX4 Amplex Red fluorescence – cell-based, HEK293-NOX4, tetracycline-induced, NOX inhibitor project, primary screen (AID 1160); details: HEK293-NOX4, Amplex Red H2O2 fluorescence, 45 min; higher = more signal, called active from +8 up or from −8 down
[20] = molecular target: NADPH oxidase 5 (Homo sapiens) (UniProt Q96PH1); assay: compounds shifting NOX5 Amplex Red fluorescence – cell-based, HEK293-NOX5, NOX inhibitor project, primary screen (AID 1161); details: HEK293-NOX5, ionomycin, 45 min, higher = more signal
NADPH oxidase 5 (Homo sapiens), sequence (Q96PH1 whole entry, looked up): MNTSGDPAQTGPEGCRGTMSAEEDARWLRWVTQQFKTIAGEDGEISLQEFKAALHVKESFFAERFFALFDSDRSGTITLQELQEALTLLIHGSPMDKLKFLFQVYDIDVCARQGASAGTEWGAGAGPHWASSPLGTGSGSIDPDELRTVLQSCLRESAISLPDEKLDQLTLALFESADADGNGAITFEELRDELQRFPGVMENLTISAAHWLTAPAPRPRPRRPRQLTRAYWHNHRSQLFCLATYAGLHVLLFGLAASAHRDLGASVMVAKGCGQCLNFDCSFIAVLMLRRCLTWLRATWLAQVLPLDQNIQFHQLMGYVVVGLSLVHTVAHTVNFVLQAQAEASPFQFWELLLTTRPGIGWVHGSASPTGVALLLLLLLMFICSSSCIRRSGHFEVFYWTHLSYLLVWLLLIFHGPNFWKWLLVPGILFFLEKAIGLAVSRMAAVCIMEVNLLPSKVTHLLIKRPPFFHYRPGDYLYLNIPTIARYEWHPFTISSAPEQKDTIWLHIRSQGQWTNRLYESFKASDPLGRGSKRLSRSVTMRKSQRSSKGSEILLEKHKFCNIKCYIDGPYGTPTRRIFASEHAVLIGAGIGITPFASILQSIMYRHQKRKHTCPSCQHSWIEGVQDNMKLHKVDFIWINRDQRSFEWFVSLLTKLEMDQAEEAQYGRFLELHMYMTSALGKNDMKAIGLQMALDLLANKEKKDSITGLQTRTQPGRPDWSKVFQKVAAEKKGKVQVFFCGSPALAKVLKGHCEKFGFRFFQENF

NADPH oxidase 4 (Homo sapiens), sequence (Q9NPH5 whole entry, looked up): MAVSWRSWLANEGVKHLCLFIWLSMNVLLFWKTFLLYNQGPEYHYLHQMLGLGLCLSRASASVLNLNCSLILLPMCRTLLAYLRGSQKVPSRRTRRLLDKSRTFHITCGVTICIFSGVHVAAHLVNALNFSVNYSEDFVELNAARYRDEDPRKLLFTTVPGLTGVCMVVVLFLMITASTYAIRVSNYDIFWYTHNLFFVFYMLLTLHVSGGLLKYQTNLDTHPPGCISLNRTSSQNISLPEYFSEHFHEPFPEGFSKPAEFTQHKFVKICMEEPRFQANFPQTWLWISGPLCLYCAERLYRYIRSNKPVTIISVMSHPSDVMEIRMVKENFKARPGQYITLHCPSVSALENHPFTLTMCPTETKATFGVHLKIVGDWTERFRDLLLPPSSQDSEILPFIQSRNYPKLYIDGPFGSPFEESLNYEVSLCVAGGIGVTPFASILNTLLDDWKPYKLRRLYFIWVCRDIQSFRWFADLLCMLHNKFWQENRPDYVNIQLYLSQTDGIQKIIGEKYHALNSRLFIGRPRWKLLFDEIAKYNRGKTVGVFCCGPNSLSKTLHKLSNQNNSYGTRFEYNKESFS
Torsin-1A (Homo sapiens), sequence (O14656 whole entry, looked up): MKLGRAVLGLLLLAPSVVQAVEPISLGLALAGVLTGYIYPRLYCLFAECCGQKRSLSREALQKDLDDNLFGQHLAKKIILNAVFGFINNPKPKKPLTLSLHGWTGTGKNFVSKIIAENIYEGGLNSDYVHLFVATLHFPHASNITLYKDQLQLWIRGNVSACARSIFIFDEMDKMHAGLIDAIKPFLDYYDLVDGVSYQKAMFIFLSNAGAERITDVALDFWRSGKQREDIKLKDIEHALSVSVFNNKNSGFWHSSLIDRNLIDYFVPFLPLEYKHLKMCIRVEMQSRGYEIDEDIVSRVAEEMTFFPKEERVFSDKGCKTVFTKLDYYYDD
NADPH oxidase 2 (Homo sapiens), sequence (P04839 whole entry, looked up): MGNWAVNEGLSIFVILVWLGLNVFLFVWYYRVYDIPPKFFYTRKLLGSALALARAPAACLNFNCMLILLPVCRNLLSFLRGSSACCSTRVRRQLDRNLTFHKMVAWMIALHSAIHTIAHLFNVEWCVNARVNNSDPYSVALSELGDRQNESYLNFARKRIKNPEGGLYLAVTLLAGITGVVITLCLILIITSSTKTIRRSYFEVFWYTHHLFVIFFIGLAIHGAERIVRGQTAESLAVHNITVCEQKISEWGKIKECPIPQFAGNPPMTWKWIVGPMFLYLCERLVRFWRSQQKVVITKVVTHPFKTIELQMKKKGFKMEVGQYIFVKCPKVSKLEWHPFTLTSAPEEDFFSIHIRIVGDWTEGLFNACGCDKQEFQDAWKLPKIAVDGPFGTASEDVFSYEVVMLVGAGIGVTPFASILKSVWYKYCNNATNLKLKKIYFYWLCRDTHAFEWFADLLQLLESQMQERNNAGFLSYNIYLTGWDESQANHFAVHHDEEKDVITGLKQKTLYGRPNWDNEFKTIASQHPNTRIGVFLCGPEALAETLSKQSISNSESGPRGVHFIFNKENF
Streptavidin (Streptomyces avidinii), sequence (P22629 whole entry, looked up): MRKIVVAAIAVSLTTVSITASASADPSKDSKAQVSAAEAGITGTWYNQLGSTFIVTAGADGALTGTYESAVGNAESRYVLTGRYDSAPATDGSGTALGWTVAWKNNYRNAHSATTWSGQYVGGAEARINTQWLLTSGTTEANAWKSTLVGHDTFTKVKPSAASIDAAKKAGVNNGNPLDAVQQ

Compound | composite z-score [1] | z-score [2] | z-score [3] | z-score [4] | z-score [5] | composite z-score [6] | composite z-score [7] | composite z-score (Torsin-1A (Homo sapiens) [8]) | composite z-score (Torsin-1A (Homo sapiens) [9]) | composite z-score [10] | z-score [11] | composite z-score [12] | z-score [13] | z-score [14] | z-score [15] | z-score [16] | z-score [17] | z-score [18] | z-score [19] | z-score [20]
CCOC(=O)C1=CC[C@@H](c2cccc(Br)c2)N(S(=O)(=O)c2ccc(C)cc2)[C@H]1c1ccc([N+](=O)[O-])cc1 | 0.559 | -2.18 (inactive) | -0.314 (inactive) | -0.63 (inactive) | 0.115 (inactive) | 1.22 | 0.157 | 0.907 | 0.469 | 0.778 | -1.22 (inactive) | 0.0509 | 1.27 (inactive) | 1.55 (inactive) | -0.0988 (inactive) | 1.29 (inactive) | -0.68 | 1.24 (inactive) | 0.77 (inactive) | 0.165
O=C1OCCC=C[C@H]2OC34C=CCN(Cn5nnc6ccccc65)C(=O)[C@H]3N(CCCCCO)C(=O)[C@@H]4C12 (stereo not given in full) | -0.355 | 0.399 (inactive) | -1.04 (inactive) | 0.0564 (inactive) | 0.804 (inactive) | -0.686 | -0.0762 | 0.97 | 1.15 | 0.0364 | 0.592 (inactive) | 0.119 | 2.34 (inactive) | 0.573 (inactive) | 2.35 (inactive) | 0.281 (inactive) | 0.0848 | 1.4 (inactive) | 0.279 (inactive) | 1.51
O=C1C2C=CC(C(O)c3ccc(Br)cc3)N(Nc3ccccc3)C2C(=O)N1c1ccccc1 (stereo not given) | -0.0007 | 0.198 (inactive) | -0.95 (inactive) | 0.24 (inactive) | 0.35 (inactive) | 1.47 | 0.147 | -0.0004 | -0.0172 | -0.146 | -1.78 (inactive) | 0.305 | 8.27 (active) | 1.8 (inactive) | 0.244 (inactive) | 1.25 (inactive) | -0.554 | -1.82 (inactive) | -4.09 (inactive) | -2.39
COc1cc(NN2C(C(O)c3ccc(I)cc3)C=CC3C(=O)N(C)C(=O)C32)cc(OC)c1OC (stereo not given) | 0.212 | -2.58 (inactive) | -0.126 (inactive) | -0.326 (inactive) | -0.445 (inactive) | -0.105 | 0.0074 | -0.442 | 1.42 | -0.441 | -0.0511 (inactive) | 0.125 | 0.318 (inactive) | 0.168 (inactive) | 1.59 (inactive) | -0.374 (inactive) | 1.28 | -2.45 (inactive) | -4.04 (inactive) | -2.92
C[N+](C)(C)CCCC[C@@H]1NC(=O)[C@@H]2C[C@H](C(=O)O)[C@H](c3cccc(OCCO)c3)N2C1=O | -0.0257 | -0.63 (inactive) | -0.773 (inactive) | -0.671 (inactive) | -0.471 (inactive) | -1.01 | -0.179 | 0.405 | 0.171 | 0.976 | 1.03 (inactive) | -0.286 | 2.2 (inactive) | 0.157 (inactive) | -1.84 (inactive) | 0.276 (inactive) | 1.44 | 1.83 (inactive) | 0.877 (inactive) | 1.01
CCOC(=O)C1=CCC(c2cccc(Cl)c2)O1 (stereo not given) | -0.0719 | -4.6 (inactive) | -1.23 (inactive) | -0.471 (inactive) | 0.0691 (inactive) | -0.164 | 0.0541 | 0.368 | 0.263 | -0.549 | -0.504 (inactive) | 0.152 | 14.9 (active) | 1.02 (inactive) | 0.75 (inactive) | -0.244 (inactive) | 1.61 | -4.41 (inactive) | -1.37 (inactive) | -3.51
NC(=O)[C@H]1[C@@H]2C(=O)O[C@@H](c3ccccc3)[C@@H](c3ccccc3)N2[C@@H](c2ccc(O)cc2)[C@]12C(=O)Nc1ccc(C#CC3(O)CCCCCC3)cc12 | 0.0428 | -4.82 (inactive) | -0.947 (inactive) | 0.272 (inactive) | 1.09 (inactive) | 0.387 | 0.0074 | 0.375 | 1.37 | 1.46 | 0.359 (inactive) | 0.354 | 2.63 (inactive) | -0.436 (inactive) | 0.67 (inactive) | -1.08 (inactive) | 1.54 | 0.487 (inactive) | -0.429 (inactive) | -2.14
COC(=O)C(CC#Cc1ccc2c(c1)[C@]1(C(=O)N2)[C@H](C(=O)N2CCc3cc(OC)c(OC)cc3C2)[C@H]2C(=O)O[C@H](c3ccccc3)[C@H](c3ccccc3)N2[C@@H]1c1ccc(O)cc1)C(=O)OC | 0.746 | -3.3 (inactive) | -1.21 (inactive) | 0.0384 (inactive) | -1.12 (inactive) | 0.112 | 0.263 | 0.644 | 0.694 | 1.87 | 1.58 (inactive) | -0.321 | 6.21 (inactive) | 1.93 (inactive) | 1.93 (inactive) | 0.958 (inactive) | 0.125 | -0.0647 (inactive) | -1.83 (inactive) | 0.121
